Reference: PubChem BioAssay (NCATS)
Values joined by “and” are separate entries in the source; they are usually repeats but may differ in a detail not shown here. Equal values may be shown once. A number with no mark means an inactive call. Inconclusive results are not listed. A call without a number means that no potency is given here. Active and inactive are the calls of the source. Unless noted, calls follow the shape of the dose curve; as a rule, active = well fitted curve in the direction sought with a large enough effect in the repeat runs; inconclusive = weak or mixed curves; inactive = no such curve, though single readings can be large; an effect the other way counts as inactive or inconclusive.

How the values were obtained:
[1] = target: Cytochrome P450 2D6 (Homo sapiens) (UniProt P10635); test: Cytochrome P450 family 2 subfamily D member 6 (CYP2D6) small molecule antagonists: luciferase biochemical (cell-free) qHTS assay (AID 1645840); also: nearly all actives have a fitted effect of over 55% in size; also: potency is read from the fitted curve at half-maximal effect
Method in brief: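 P450-Glo CYP2D6 system: proluciferin substrate converted by enzyme to luciferin, read by luminescence proportional to activity. Enzyme-substrate mix with compound 10 min at room temperature, then NADPH regeneration 1 h before detection reagent.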

[2] = target: Cytochrome P450 2C9 (Homo sapiens) (UniProt P11712); test: Cytochrome P450 family 2 subfamily C member 9 (CYP2C9) small molecule antagonists: luciferase biochemical (cell-free) qHTS assay (AID 1645842); also: nearly all actives have a fitted effect of over 55% in size; also: potency is read from the fitted curve at half-maximal effect
Method in brief: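 P450-Glo CYP2C9 system: proluciferin substrate with enzyme in mix containing 0.4% BSA, 10 min at room temperature, then NADPH regeneration solution added and incubated 1 h at 37C. Detection reagent stopped reaction; luminescence read after 20 min as RLU.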

[3] = Primary qHTS for inhibitors of nuclear receptor binding SET domain protein 2 (NSD2) in an isogenic RCH-ACV NSD2 p.E1099K mutant (9B) (AID 1645876; active = well fitted curve in the direction sought with a large enough effect; an effect the other way counts as inactive or inconclusive; also: nearly all actives have a fitted effect of over 70% in size; also: potency is read from the fitted curve at half-maximal effect)
[4] = target: Cytochrome P450 3A4 (Homo sapiens) (UniProt P08684); test: Cytochrome P450 family 3 subfamily A member 4 (CYP3A4) small molecule antagonists: luciferase qHTS assay (AID 1645841); also: nearly all actives have a fitted effect of over 45% in size
Method in brief: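 P450-Glo CYP3A4 enzyme with proluciferin substrate was preincubated with DMSO-dissolved compounds for 10 min at room temperature. NADPH regeneration solution started a 1 h reaction. Detection reagent stopped it, and luminescence was read after 20 min.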

[5] = Primary qHTS for inhibitors of nuclear receptor binding SET domain protein 2 (NSD2) in an RCH-ACV wild type WT cells (2C) (AID 1645877; active = well fitted curve in the direction sought with a large enough effect; an effect the other way counts as inactive or inconclusive; also: nearly all actives have a fitted effect of over 70% in size; also: potency is read from the fitted curve at half-maximal effect)
[6] = target: Glutathione peroxidase 1 (Homo sapiens) (UniProt P07203); test: Primary qHTS Assay for Inhibitors of Recombinant Selenoprotein Glutathione Peroxidase 1 (GPX1) (AID 1845191; active = well fitted curve in the direction sought with a large enough effect; an effect the other way counts as inactive or inconclusive; also: nearly all actives have a fitted effect of over 65% in size)
Method in brief: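 GPX1 10 nM, GR 100 nM, GSH 1 mM, NADPH 0.5 mM, CHP 0.5 mM (final). 30-min cpd preincubation, RT. Ex340/Em450 read t=0, t=15 min.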

[7] = HepG2 viability counterscreen (readout 2: ATP content) against the NCATS DSHEA and TCM libraries (AID 1794840; active = well fitted curve in the direction sought with a large enough effect; an effect the other way counts as inactive or inconclusive;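 also: HepG2 cells exposed to substances for about 24 h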)
Method in brief: (§1)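 After HepG2 cells attach for ~4 h, substances are added and incubated ~24 h at 37C, 5% CO2. GF-AFC fluorescence then CellTiter-Glo luminescence give protease and ATP readouts.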

[8] = HepG2 viability counterscreen (readout 1: protease activity) against the NCATS DSHEA and TCM libraries (AID 1794841; active = well fitted curve in the direction sought with a large enough effect; an effect the other way counts as inactive or inconclusive;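 also: cells exposed to compounds for about 24 h before the protease read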)
Method in brief: as §1

Sequence of Cytochrome P450 2D6 (Homo sapiens) (P10635 whole entry, looked up): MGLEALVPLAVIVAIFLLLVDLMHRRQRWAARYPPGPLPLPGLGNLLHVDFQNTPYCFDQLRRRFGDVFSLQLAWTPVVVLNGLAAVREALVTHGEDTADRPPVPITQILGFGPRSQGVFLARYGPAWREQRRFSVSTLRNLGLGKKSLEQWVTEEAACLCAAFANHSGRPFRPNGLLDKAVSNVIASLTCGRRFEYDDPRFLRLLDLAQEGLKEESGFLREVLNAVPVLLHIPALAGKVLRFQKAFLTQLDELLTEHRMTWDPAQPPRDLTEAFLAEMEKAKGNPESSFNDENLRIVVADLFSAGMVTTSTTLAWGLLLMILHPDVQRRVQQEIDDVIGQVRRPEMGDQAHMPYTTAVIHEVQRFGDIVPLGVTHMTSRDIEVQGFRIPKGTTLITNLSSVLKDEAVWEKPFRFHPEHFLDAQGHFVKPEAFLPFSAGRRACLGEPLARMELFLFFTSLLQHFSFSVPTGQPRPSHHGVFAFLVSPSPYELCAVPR
Sequence of Cytochrome P450 2C9 (Homo sapiens) (P11712 whole entry, looked up): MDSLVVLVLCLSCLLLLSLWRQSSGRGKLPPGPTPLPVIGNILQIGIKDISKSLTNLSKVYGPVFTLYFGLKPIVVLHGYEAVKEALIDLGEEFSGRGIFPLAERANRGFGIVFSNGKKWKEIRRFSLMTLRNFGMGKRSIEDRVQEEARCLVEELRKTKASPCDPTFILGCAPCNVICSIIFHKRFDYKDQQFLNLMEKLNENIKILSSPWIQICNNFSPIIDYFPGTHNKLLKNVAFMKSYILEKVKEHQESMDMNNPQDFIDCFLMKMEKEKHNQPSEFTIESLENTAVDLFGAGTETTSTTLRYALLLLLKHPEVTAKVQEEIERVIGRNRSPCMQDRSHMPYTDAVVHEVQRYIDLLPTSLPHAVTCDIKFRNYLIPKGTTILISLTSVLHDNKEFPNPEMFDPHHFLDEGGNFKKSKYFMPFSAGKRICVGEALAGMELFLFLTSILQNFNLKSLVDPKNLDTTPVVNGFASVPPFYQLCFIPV
Sequence of Glutathione peroxidase 1 (Homo sapiens) (P07203 whole entry, looked up): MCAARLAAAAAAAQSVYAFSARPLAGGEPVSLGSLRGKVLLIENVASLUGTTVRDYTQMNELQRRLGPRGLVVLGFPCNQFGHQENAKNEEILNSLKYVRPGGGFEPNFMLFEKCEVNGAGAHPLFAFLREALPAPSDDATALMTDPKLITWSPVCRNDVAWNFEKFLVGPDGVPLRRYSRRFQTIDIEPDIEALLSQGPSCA
Sequence of Cytochrome P450 3A4 (Homo sapiens) (P08684 whole entry, looked up): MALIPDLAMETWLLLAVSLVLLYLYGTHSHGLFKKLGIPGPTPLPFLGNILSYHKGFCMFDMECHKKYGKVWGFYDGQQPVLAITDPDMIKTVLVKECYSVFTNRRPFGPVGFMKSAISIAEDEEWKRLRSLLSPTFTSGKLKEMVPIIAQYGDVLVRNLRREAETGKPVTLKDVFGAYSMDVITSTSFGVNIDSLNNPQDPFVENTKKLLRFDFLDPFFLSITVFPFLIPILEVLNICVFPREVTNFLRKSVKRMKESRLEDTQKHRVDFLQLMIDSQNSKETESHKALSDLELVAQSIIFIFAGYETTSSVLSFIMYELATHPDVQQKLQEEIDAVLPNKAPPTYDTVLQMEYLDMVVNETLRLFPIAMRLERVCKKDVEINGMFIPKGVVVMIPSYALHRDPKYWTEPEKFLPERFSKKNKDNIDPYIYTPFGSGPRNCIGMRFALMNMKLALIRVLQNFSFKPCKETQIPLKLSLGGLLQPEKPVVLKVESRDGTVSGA

In the case of `COc1cc(NS(=O)(=O)c2ccc(N)cc2)ncn1`, the Potency [1] is reported as “inactive” and the Potency [2] is reported as “inactive”.
For `CCCCC(CC)CN1CN(CC(CC)CCCC)CC(C)(N)C1` (stereo unspecified), the Potency [1] was 0.219 µM (active) and the Potency [2] was “inactive”.
For `Cc1ccc(O)c([C@H](CCN(C(C)C)C(C)C)c2ccccc2)c1`, the Potency [1] was 2.45 µM (active) and 2.13 µM (active), the Potency [2] was “inactive” and the Potency [3] was 21.1 µM (active).
For `O=C(CCN1CCN2CCCC2C1)N1c2ccccc2Sc2ccc(Cl)cc21` (stereo unspecified), the Potency [1] was 6.74 µM (active) and the Potency [2] was “inactive”.
In the case of `CC(=O)NC(=O)c1ccccc1O`, the Potency [1] is reported as “inactive” and the Potency [2] is reported as “inactive”.
For `C[C@H]1[C@H]2CC[C@H]3[C@@H]4CC=C5C[C@@H](N(C)C)CC[C@]5(C)[C@H]4CC[C@]23CN1C`, the Potency [1] was “inactive” and the Potency [2] was “inactive”.
With `CCOC(=O)c1c(N)sc2c1CCN(Cc1ccccc1)C2` the Potency [1] was 0.0098 µM (active), the Potency [2] was 8.71 µM (active) and the Potency [3] was 16.8 µM (active).
In the case of `O=C(O)C1(C(=O)O)CCC1.[NH2-].[NH2-].[Pt+2]`, the Potency [1] is reported as 19.5 µM (active) and the Potency [4] is reported as “inactive”.
For `COc1ccc(S(=O)(=O)N2c3ccc(Cl)cc3[C@@](O)(c3ccccc3Cl)[C@H]2C(=O)N2CCC[C@@H]2C(N)=O)cc1OC`, the Potency [1] was “inactive” and the Potency [2] was 15.5 µM (active).
For `NS(=O)(=O)Cc1noc2ccccc12`, the Potency [1] was “inactive”, the Potency [4] was “inactive” and the Potency [2] was “inactive”. For the same compound, the Potency [5] was “inactive” and the Potency [6] was “inactive”.
For `C#C[C@]1(O)CC[C@H]2[C@@H]3CCC4=CC(=O)CC[C@@H]4[C@H]3CC[C@@]21CC`, the Potency [1] was “inactive”, the Potency [2] was 12.3 µM (active) and the Potency [3] was “inactive”. The Potency [5] was “inactive” and the Potency [6] was “inactive”.
With `CCCCCCCCOc1ccc(C(=O)c2ccccc2)c(O)c1` the Potency [1] was “inactive”, the Potency [2] was “inactive” and the Potency [3] was “inactive”. The Potency [5] was “inactive”.
In the case of `OC1C(O)C(O)C(O)C(O)C1O` (stereo unspecified), the Potency [1] is reported as “inactive”, the Potency [2] is reported as “inactive” and the Potency [3] is reported as “inactive”. For the same compound, the Potency [5] was “inactive”, the outcome [7] was “inactive” and the outcome [8] was “inactive”. The Potency [6] was “inactive”.
In the case of `FC1(F)C(F)(F)C(F)(F)C2(F)C(F)(F)C(F)(F)C(F)(F)C(F)(F)C2(F)C1(F)F` (stereo unspecified), the Potency [1] is reported as “inactive”, the Potency [2] is reported as “inactive” and the Potency [3] is reported as “inactive”. The Potency [5] was “inactive”.
For `C[C@@H](O)[C@H]1C(=O)N2C(C(=O)O)=C([C@H]3CCCO3)S[C@H]12`, the Potency [1] was “inactive”, the Potency [2] was “inactive” and the Potency [3] was “inactive”. The Potency [5] was “inactive”.
In the case of `CCN(CC)CCNC(=O)c1cc(Br)c(N)cc1OC`, the Potency [1] is reported as 6.92 µM (active), the Potency [2] is reported as “inactive” and the Potency [3] is reported as “inactive”. For the same compound, the Potency [5] was “inactive”.
In the case of `NC(N)=NN=C(/C=C/c1ccc([N+](=O)[O-])o1)/C=C/c1ccc([N+](=O)[O-])o1`, the Potency [1] is reported as 2.75 µM (active), the Potency [2] is reported as 15.5 µM (active) and the Potency [3] is reported as 0.668 µM (active). For the same compound, the Potency [5] was 0.531 µM (active).
With `CCN(CC)CCOc1ccc2c(c1)C(=O)c1cc(OCCN(CC)CC)ccc1-2` the Potency [1] was “inactive”, the Potency [2] was “inactive” and the Potency [3] was 9.44 µM (active). For the same compound, the Potency [5] was 9.44 µM (active).
